Results filed as inconclusive are left out. A number with no mark means an inactive call. Calls of active or inactive are those of the source. Calls follow the shape of the dose curve; as a rule, active = well fitted cell-killing curve with a large enough effect; inconclusive = small, poorly fitted or top-dose-only effect, or effect the other way; inactive = no such curve, though single readings can be large or run the other way.
Test: qHTS of pediatric cancer cell lines to identify multiple opportunities for drug repurposing: Confirmatory screen for NB-EBc1 cells (AID 1347115);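 also: cells exposed to compound for 48 h before the viability read; nearly all actives have a fitted effect of over 45% in size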
Settings: NB-EBc1 neuroblastoma cells, viability (cytotoxicity); series mostly up to 45.9 µM; activity change, negative = cytotoxic: at the top concentration
From the text: Drug repurposing or repositioning has been offered as a strategy for drug development in oncology programs. This approach has special potential for childhood cancers and other rare or orphan diseases, where the expected return on new drug development has been a disincentive to pharmaceuticals.
In this project we exploit the poly-pharmacology of drugs to discover new indications via phenotypic screening of a panel of 19 well-characterized cell lines derived from solid tumors seen in children and adolescents. The goal is to identify approved drugs with previously unrecognized anticancer properties that has the potential to reveal new mechanisms and biological processes involved in carcinogenesis or drug resistance. We employed a titration-based paradigm (quantitative high-throughput screening or qHTS), where all compounds were tested at multiple concentrations for their effect on cell viability. Concentration-response curves (CRCs) were derived directly from the primary screen, and both potency and efficacy values were used to identify compounds with robust bioactivity profiles. We screened the NIH Chemical Genomics Center (NCGC) Pharmaceutical Collection (NPC) and Mechanism Interrogation Plate (MIPE) small molecule collections of approved and investigational compounds against these cell lines; and measured metabolically active cells after 48 hours of compound treatment as a proxy for cell viability.
Assay Submitter: Nathalia J. Martinez, National Center for Advancing Translational Sciences, National Institutes of Health, Rockville, MD, USA; email: natalia.martinez@nih.gov
[1] Shen, M et al. Quantitative high-throughput phenotypic screening of pediatric cancer cell lines identifies multiple opportunities for drug repurposing. Oncotarget 2017 Dec 19;9(4):4758-4772. PMID 29435139.
The cells were obtained from University of North Carolina (UNC), Pediatric Preclinical Testing Program (PPT), and Coriell Institute (CI).
qHTS cell viability assay:
Cells were assayed in growth media at a density of 500-1,000 cells/well. Five microliters of cells were dispensed into 1,536-well, white, solid-bottom, TC-treated plates (Greiner Bio One) using a multidrop dispenser and incubated at 37 degrees C, 5% CO2, under a humidified atmosphere for 5 hours. Twenty-three nanoliters of compounds and controls (neutral control DMSO or positive control bortezomib at final concentration of 2.3 µM) were subsequently transferred by Kalypsys pintool. For primary screens, the MIPE collection was tested at 11-point dilutions (final concentrations range from 0.78 nM to 46 µM) and the NPC collection at 8-point dilutions (final concentrations range from 0.59 nM to 46 µM). Compounds tested in follow-up screens were assayed at 11-point dilutions. Cells were incubated for 48 hours, followed by addition of 3 µL of CellTiter-Glo (Promega). After a 15 min incubation at room temperature, samples were analyzed for luminescence intensity using a ViewLux High-throughput CCD imager equipped with clear filters.
% is scaled to controls: 0 for no effect and ±100 for the full control effect; potency is read from the fitted curve at half-maximal effect.

SMILES | activity change, negative = cytotoxic [%] | Potency
O=C(c1ccc(OCCN2CCCCC2)cc1)c1c(-c2ccc(O)cc2)sc2cc(O)ccc12 | -3.27 | 
NC(=O)NO | -4.61 | 
CC(CCc1ccc(O)cc1)NCCc1ccc(O)c(O)c1 (configuration not stated) |  | 5.85 µM (active)
Clc1ccc2nsnc2c1NC1=NCCN1 | -3.43 | 
O=C1c2c(O)ccc(O)c2C(=O)c2c(NCCNCCO)ccc(NCCNCCO)c21 |  | 0.414 µM (active)
CS(=O)(=O)CCNCc1ccc(-c2ccc3ncnc(Nc4ccc(OCc5cccc(F)c5)c(Cl)c4)c3c2)o1 | -63.1 | 
CN(C)CCCN1c2ccccc2CCc2ccc(Cl)cc21 | -19.5 | 
CCC1(c2ccccc2)C(=O)NCNC1=O | -0.989 | 
CC#C[C@]1(O)CC[C@H]2[C@@H]3CCC4=CC(=O)CCC4=C3[C@@H](c3ccc(N(C)C)cc3)C[C@@]21C | -12.8 | 
O=C(Nc1ccc([N+](=O)[O-])cc1Cl)c1cc(Cl)ccc1O |  | 1.44 µM (active)
CC(C)C(=O)Nc1ccc([N+](=O)[O-])c(C(F)(F)F)c1 | 0.76 | 
CN1CCN(CCCN2c3ccccc3Sc3ccc(Cl)cc32)CC1 | -19.3 | 
CC(C)NCC(O)c1ccc(O)c(O)c1 (configuration not stated) | -12.3 | 
Clc1ccc(C(c2ccccc2Cl)C(Cl)Cl)cc1 (configuration not stated) | -16.9 | 
CC(C)Cc1ccc(C(C)C(=O)O)cc1 (configuration not stated) | -13 | 
CC[C@@]1(O)C(=O)OCc2c1cc1n(c2=O)Cc2cc3c(CN(C)C)c(O)ccc3nc2-1 |  | 0.0928 µM (active)
CCCCc1oc2ccccc2c1C(=O)c1cc(I)c(OCCN(CC)CC)c(I)c1 |  | 56.2 µM (active)

From PubChem BioAssay (NCATS)
